{"source": "paper PMC4336329", "about": "(PLoS ONE, 2015)", "note": "The campaign covered roughly 310,000 compounds. About 14,000 (4.5%) showed an effect of 50% or more. Effects have a minus sign here. The full list was thinned out, with strong results kept by preference.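 Also: peak tail current of the secondary pulse compared with the same well before compound.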", "data": [{"molecular_target": "human ether-à-go-go-related gene (hERG) potassium channel (human, UniProt Q12809)", "sequence (Q12809 whole entry, looked up)": "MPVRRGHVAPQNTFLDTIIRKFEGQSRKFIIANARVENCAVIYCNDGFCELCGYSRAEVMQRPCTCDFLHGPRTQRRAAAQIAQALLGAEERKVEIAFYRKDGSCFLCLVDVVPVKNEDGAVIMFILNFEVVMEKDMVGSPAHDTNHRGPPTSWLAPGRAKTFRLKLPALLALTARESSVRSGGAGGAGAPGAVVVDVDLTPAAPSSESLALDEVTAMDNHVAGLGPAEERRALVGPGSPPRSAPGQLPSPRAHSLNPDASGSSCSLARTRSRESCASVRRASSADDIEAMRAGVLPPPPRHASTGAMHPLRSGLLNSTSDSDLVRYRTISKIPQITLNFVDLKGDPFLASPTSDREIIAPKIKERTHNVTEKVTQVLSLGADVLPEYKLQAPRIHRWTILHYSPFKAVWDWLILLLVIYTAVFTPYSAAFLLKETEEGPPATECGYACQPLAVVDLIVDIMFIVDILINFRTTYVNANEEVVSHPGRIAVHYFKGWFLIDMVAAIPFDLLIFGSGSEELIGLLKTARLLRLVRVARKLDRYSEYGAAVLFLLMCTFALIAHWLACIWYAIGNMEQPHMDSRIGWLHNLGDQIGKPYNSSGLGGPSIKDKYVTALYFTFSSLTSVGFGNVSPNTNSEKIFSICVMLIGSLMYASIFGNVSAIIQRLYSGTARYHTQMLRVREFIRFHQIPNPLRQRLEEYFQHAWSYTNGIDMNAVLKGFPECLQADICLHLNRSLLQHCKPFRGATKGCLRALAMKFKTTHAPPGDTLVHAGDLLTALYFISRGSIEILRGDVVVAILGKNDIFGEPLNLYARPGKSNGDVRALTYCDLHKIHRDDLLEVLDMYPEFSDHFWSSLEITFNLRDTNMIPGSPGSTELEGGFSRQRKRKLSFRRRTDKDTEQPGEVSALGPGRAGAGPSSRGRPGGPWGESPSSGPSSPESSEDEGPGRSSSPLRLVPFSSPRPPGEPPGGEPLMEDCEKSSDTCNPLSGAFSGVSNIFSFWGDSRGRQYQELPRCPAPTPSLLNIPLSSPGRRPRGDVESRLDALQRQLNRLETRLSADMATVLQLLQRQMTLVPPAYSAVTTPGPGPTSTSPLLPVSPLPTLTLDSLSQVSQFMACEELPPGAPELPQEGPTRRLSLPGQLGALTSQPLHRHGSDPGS", "experiment": "primary screen, population patch clamp on CHO cells stably expressing hERG; higher = less effect of the substance", "units": {"hERG current change (%, negative = inhibition) at 10uM": "%"}, "values": [{"smiles": "Cc1ccccc1N1C(=O)C2ON(c3ccccc3)C(c3ccco3)C2C1=O", "note": "(stereo not shown)", "hERG current change (%, negative = inhibition) at 10uM": 16.8}, {"smiles": "Cc1csc(NC(=O)CSc2nccn2Cc2ccco2)n1", "hERG current change (%, negative = inhibition) at 10uM": 4.55}, {"smiles": "COC(=O)c1ccc(N2C(=O)CC(N3CCN(c4ccccc4)CC3)C2=O)cc1", "note": "(stereo not shown)", "hERG current change (%, negative = inhibition) at 10uM": 11.1}, {"smiles": "O=[N+]([O-])c1ccc(CN2CCSCC2)cc1", "hERG current change (%, negative = inhibition) at 10uM": 15.5}, {"smiles": "O=C(NCc1ccccc1Cl)c1cccc(NC2=NC3CS(=O)(=O)CC3S2)c1", "note": "(stereo not shown)", "hERG current change (%, negative = inhibition) at 10uM": 13.1}, {"smiles": "COc1ccc(CCN(C)C(=O)c2cc(-c3ccccc3)nc3ccc(C)cc23)cc1OC", "hERG current change (%, negative = inhibition) at 10uM": -52.1}, {"smiles": "COc1ccccc1/C=C/C(=O)NC(=S)N(C)C1CCCCC1", "hERG current change (%, negative = inhibition) at 10uM": 1.35}, {"smiles": "Cc1ccc(CN2CCN(Cc3ccc(-n4cccn4)cc3C)CC2CCO)cc1", "note": "(stereo not shown)", "hERG current change (%, negative = inhibition) at 10uM": -78.6}, {"smiles": "Cc1ccc(/C=C/c2nc3ccccc3s2)s1", "hERG current change (%, negative = inhibition) at 10uM": 3.83}, {"smiles": "CCOc1ccc(-n2c(SCC(=O)OC)nc3sc4c(c3c2=O)CCN(C)C4)cc1", "hERG current change (%, negative = inhibition) at 10uM": -0.924}, {"smiles": "O=C(NC1CCN(Cc2ccccc2)CC1)c1cccc(S(=O)(=O)Nc2cc(C(F)(F)F)ccc2Cl)c1", "hERG current change (%, negative = inhibition) at 10uM": -48.8}, {"smiles": "O=C(CC(C(=O)O)P(=O)(c1ccccc1)c1ccccc1)c1ccccc1", "note": "(stereo not shown)", "hERG current change (%, negative = inhibition) at 10uM": 24.3}, {"smiles": "Cc1ccc(OCCCCN2CCCC(C)C2)c([N+](=O)[O-])c1.O=C(O)C(=O)O", "note": "(stereo not shown)", "hERG current change (%, negative = inhibition) at 10uM": -69}, {"smiles": "CCOc1ccc(CNC(=O)CCSCc2ccccc2F)cc1OC", "hERG current change (%, negative = inhibition) at 10uM": 5.18}, {"smiles": "CCCn1c(N2CCN(Cc3cccc(C)c3)CC2)nc2c1c(=O)[nH]c(=O)n2C", "hERG current change (%, negative = inhibition) at 10uM": -53}, {"smiles": "COc1ccc(OC)c2sc(N(CCN(C)C)C(=O)c3ccc4ccccc4c3)nc12.Cl", "hERG current change (%, negative = inhibition) at 10uM": -11.3}, {"smiles": "COc1ccc(NC(=O)CSc2nnc(-c3ccccc3)n2Cc2ccco2)c(OC)c1", "hERG current change (%, negative = inhibition) at 10uM": -26.4}, {"smiles": "CCOc1ccc(N(CC(=O)NCC2CCCO2)C(=O)CCC(=O)Nc2nccs2)cc1", "note": "(stereo not shown)", "hERG current change (%, negative = inhibition) at 10uM": 2.69}, {"smiles": "COc1ccc(CCNc2nc(N3CCOCC3)nc(N3CCOCC3)n2)cc1OC", "hERG current change (%, negative = inhibition) at 10uM": 3.45}, {"smiles": "O=C(c1ccc2ccccc2n1)N1CCN(c2ccccc2O)CC1", "hERG current change (%, negative = inhibition) at 10uM": -0.197}, {"smiles": "Cc1ccc(S(=O)(=O)N2CCC(C(=O)NC3CC3)CC2)cc1", "hERG current change (%, negative = inhibition) at 10uM": -5.59}, {"smiles": "O=c1c2ccccc2oc2ccc(-c3ccc4[nH]ccc4c3)cc12", "hERG current change (%, negative = inhibition) at 10uM": -2.53}, {"smiles": "NC(=O)c1cccnc1Oc1ccccc1", "hERG current change (%, negative = inhibition) at 10uM": -30.8}, {"smiles": "CN1CCN(c2nc(-c3ccccc3)ncc2S(=O)(=O)c2ccccc2)CC1", "hERG current change (%, negative = inhibition) at 10uM": -63.2}, {"smiles": "COc1ccccc1C1(CCNS(=O)(=O)c2ccc(C)cc2)CCOC(C(C)C)C1", "note": "(stereo not shown)", "hERG current change (%, negative = inhibition) at 10uM": 4.49}, {"smiles": "O=C1NC(=O)C(CCc2ccncc2)(CCc2ccccn2)C(=O)N1c1ccc(Br)cc1", "note": "(stereo not shown)", "hERG current change (%, negative = inhibition) at 10uM": -75.6}, {"smiles": "O=C(CN1CCCCC1)Nc1cccc(Oc2ccccc2)c1", "hERG current change (%, negative = inhibition) at 10uM": -50.7}, {"smiles": "CCCCCC/C=C/c1ccc([C@H]2[C@H]3C=CC[C@@H](C)[C@@H]3C(=O)N2Cc2ccccc2)c(F)c1", "hERG current change (%, negative = inhibition) at 10uM": 4.76}, {"smiles": "CC12CCC(C(=O)NC3CCCCC3)([C@H](Br)C1=O)C2(C)C", "note": "(stereo partly shown)", "hERG current change (%, negative = inhibition) at 10uM": 10.6}, {"smiles": "C/C(=N\\Nc1ccc([N+](=O)[O-])cc1)c1ccc(N2CCOCC2)cc1", "hERG current change (%, negative = inhibition) at 10uM": 4.46}, {"smiles": "CCCC(=O)Nc1c(-c2ccccc2)c(=O)c(C)nn1-c1ccccc1", "hERG current change (%, negative = inhibition) at 10uM": 10.3}, {"smiles": "CCCCn1c(SCn2nnc3ccccc3c2=O)nc2cc(S(N)(=O)=O)ccc21", "hERG current change (%, negative = inhibition) at 10uM": -34.5}, {"smiles": "C=C(C)c1cccc(C(C)(C)NC(=O)NC2CCCC2)c1", "hERG current change (%, negative = inhibition) at 10uM": 15.1}, {"smiles": "COc1ccc(-n2cnc3cc(NCc4ccco4)ccc32)cc1", "hERG current change (%, negative = inhibition) at 10uM": -67.3}, {"smiles": "COc1cc(OC)cc(-c2c(-c3cccs3)c3cc(-c4cnc(OC)nc4)ccc3n2C)c1", "hERG current change (%, negative = inhibition) at 10uM": 1.57}, {"smiles": "COc1ccc(-n2c(C)c(C)c3c(NCCCN(C)C)ncnc32)cc1", "hERG current change (%, negative = inhibition) at 10uM": -53.1}, {"smiles": "O=c1cc(CN2CCOCC2)c2cc(Cl)ccc2o1", "hERG current change (%, negative = inhibition) at 10uM": -0.546}, {"smiles": "OC(COc1ccccc1)CN1CCCC1", "note": "(stereo not shown)", "hERG current change (%, negative = inhibition) at 10uM": 14.5}, {"smiles": "Cn1c(N)c(C(=O)COC(=O)/C=C/c2ccc(Cl)cc2)c(=O)n(C)c1=O", "hERG current change (%, negative = inhibition) at 10uM": -43.3}, {"smiles": "Cc1ccc(Nc2nc(-c3c(C)nc4ncccn34)cs2)cc1", "hERG current change (%, negative = inhibition) at 10uM": -10.4}, {"smiles": "COc1ccc(NC2c3ccccc3C(=O)N2Cc2ccc3c(c2)OCO3)cc1", "note": "(stereo not shown)", "hERG current change (%, negative = inhibition) at 10uM": -17.7}, {"smiles": "Cc1c(CC(=O)N2C[C@H]3C[C@@H](C2)c2cccc(=O)n2C3)c(=O)oc2c(C)c(O)ccc12", "hERG current change (%, negative = inhibition) at 10uM": 4.94}, {"smiles": "Cc1ccc(CSCCNC(=O)CSCc2ccc([N+](=O)[O-])cc2)cc1", "hERG current change (%, negative = inhibition) at 10uM": -71.4}]}]}
